{"source": "PubChem BioAssay AID1159580", "about": "(chemical genetic matrix, 2015)", "assay": "chemical genetic growth profiling, strain panel (AID 1159580);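 also: tested at 20 µM; growth read once vehicle control cultures reached saturation at 30 °C; 1 = growth at the plate median or of vehicle wells; lower values mean less growth of the strain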", "details": "S. cerevisiae deletion strains, growth OD", "note": "“And” between values parts separate entries of the source, which are not always exact repeats. Identical values can stand only once. About 2,000 (36%) of roughly 5,500 compounds were called active. Inconclusive results (about 18%) are left out. Rule as the data show it: active = normalized growth mostly below about 0.91 (no sharp cut-off); inconclusive = no clear call, values can overlap the other calls; inactive = mostly above about 0.92. The list shows a part of the results.", "data": [{"smiles": "COc1ccc2oc(-c3ccccc3)c(OC)c(=O)c2c1", "values": [{"measurement": "normalized growth", "setting": "locus YAL013W, strain DEP1, stronger effect = lower value", "value": "0.903 (active)"}, {"measurement": "normalized growth", "setting": "locus YBR021W, strain FUR4, stronger effect = lower value", "value": "0.925 (inactive)"}, {"measurement": "normalized growth", "setting": "locus YBR229C, strain ROT2, stronger effect = lower value", "value": "0.929 (inactive)"}, {"measurement": "normalized growth", "setting": "locus YCL029C, strain bik1, stronger effect = lower value", "value": "0.906 (active)"}, {"measurement": "normalized growth", "setting": "locus YDL035C, strain GPR1, stronger effect = lower value", "value": "0.846 (active)"}, {"measurement": "normalized growth", "setting": "locus YDL074C, strain BRE1, stronger effect = lower value", "value": "0.71 (active)"}, {"measurement": "normalized growth", "setting": "locus YDL101C, strain DUN1, stronger effect = lower value", "value": "0.888 (active)"}, {"measurement": "normalized growth", "setting": "locus YDL134C, strain PPH21, stronger effect = lower value", "value": "0.828 (active)"}, {"measurement": "normalized growth", "setting": "locus YDL185W, strain tfp1, stronger effect = lower value", "value": "0.923 (inactive)"}, {"measurement": "normalized growth", "setting": "locus YDL192W, strain arf1, stronger effect = lower value", "value": "0.858 (active)"}, {"measurement": "normalized growth", "setting": "locus YDR101C, strain arx1, stronger effect = lower value", "value": "0.887 (active)"}, {"measurement": "normalized growth", "setting": "locus YDR150W, strain NUM1, stronger effect = lower value", "value": "0.944 (inactive)"}, {"measurement": "normalized growth", "setting": "locus YDR162C, strain NBP2, stronger effect = lower value", "value": "0.719 (active)"}, {"measurement": "normalized growth", "setting": "locus YDR318W, strain mcm21, stronger effect = lower value", "value": "0.808 (active)"}, {"measurement": "normalized growth", "setting": "locus YDR388W, stronger effect = lower value", "value": "0.892 (active)"}, {"measurement": "normalized growth", "setting": "locus YDR502C, strain sam2, stronger effect = lower value", "value": "0.867 (active)"}, {"measurement": "normalized growth", "setting": "locus YEL061C, strain CIN8, stronger effect = lower value", "value": "0.938 (inactive)"}, {"measurement": "normalized growth", "setting": "locus YER110C, stronger effect = lower value", "value": "0.861 (active)"}, {"measurement": "normalized growth", "setting": "locus YER155C, strain BEM2, stronger effect = lower value", "value": "0.926 (inactive)"}, {"measurement": "normalized growth", "setting": "locus YER167W, strain BCK2, stronger effect = lower value", "value": "0.801 (active)"}, {"measurement": "normalized growth", "setting": "locus YGL078C, strain dbp3, stronger effect = lower value", "value": "0.956 (inactive)"}, {"measurement": "normalized growth", "setting": "locus YGL086W, strain mad1, stronger effect = lower value", "value": "0.882 (active)"}, {"measurement": "normalized growth", "setting": "locus YGL248W, strain PDE1, stronger effect = lower value", "value": "0.814 (active)"}, {"measurement": "normalized growth", "setting": "locus YGR078C, strain PAC10, stronger effect = lower value", "value": "0.748 (active)"}, {"measurement": "normalized growth", "setting": "locus YGR135W, strain pre9, stronger effect = lower value", "value": "0.784 (active)"}, {"measurement": "normalized growth", "setting": "locus YGR229C, strain SMI1, stronger effect = lower value", "value": "0.58 (active)"}, {"measurement": "normalized growth", "setting": "locus YGR252W, strain gcn5, stronger effect = lower value", "value": "0.68 (active)"}, {"measurement": "normalized growth", "setting": "locus YHR030C, strain SLT2, stronger effect = lower value", "value": "0.674 (active) and 0.934 (inactive)"}, {"measurement": "normalized growth", "setting": "locus YHR079C, strain IRE1 (second series), stronger effect = lower value", "value": "0.828 (active)"}, {"measurement": "normalized growth", "setting": "locus YHR079C, strain IRE1, stronger effect = lower value", "value": "0.926 (inactive)"}, {"measurement": "normalized growth", "setting": "locus YHR094C, strain hxt1, stronger effect = lower value", "value": "0.936 (inactive)"}, {"measurement": "normalized growth", "setting": "locus YHR129C, strain ARP1, stronger effect = lower value", "value": "0.874 (active)"}, {"measurement": "normalized growth", "setting": "locus YHR200W, strain rpn10, stronger effect = lower value", "value": "0.897 (active)"}, {"measurement": "normalized growth", "setting": "locus YIL066C, strain RNR3, stronger effect = lower value", "value": "0.882 (inactive)"}, {"measurement": "normalized growth", "setting": "locus YIL073C, strain SPO22, stronger effect = lower value", "value": "0.803 (inactive)"}, {"measurement": "normalized growth", "setting": "locus YIL125W, strain kgd1, stronger effect = lower value", "value": "0.956 (inactive)"}, {"measurement": "normalized growth", "setting": "locus YIR030C, strain dcg1, stronger effect = lower value", "value": "0.879 (active)"}, {"measurement": "normalized growth", "setting": "locus YJL095W, strain BCK1, stronger effect = lower value", "value": "0.426 (active) and 0.93 (inactive)"}, {"measurement": "normalized growth", "setting": "locus YJL134W, strain LCB3, stronger effect = lower value", "value": "0.946 (inactive)"}, {"measurement": "normalized growth", "setting": "locus YJL168C, strain set2, stronger effect = lower value", "value": "0.912 (active)"}, {"measurement": "normalized growth", "setting": "locus YJL187C, strain SWE1 (second series), stronger effect = lower value", "value": "0.855 (active)"}, {"measurement": "normalized growth", "setting": "locus YJR043C, strain POL32, stronger effect = lower value", "value": "0.863 (inactive)"}, {"measurement": "normalized growth", "setting": "locus YJR066W, strain TOR1, stronger effect = lower value", "value": "0.867 (inactive)"}, {"measurement": "normalized growth", "setting": "locus YJR075W, strain HOC1, stronger effect = lower value", "value": "0.844 (active)"}, {"measurement": "normalized growth", "setting": "locus YKL009W, strain mrt4, stronger effect = lower value", "value": "0.877 (active)"}, {"measurement": "normalized growth", "setting": "locus YKL068W, stronger effect = lower value", "value": "0.96 (inactive)"}, {"measurement": "normalized growth", "setting": "locus YKL085W, strain MDH1 (second series), stronger effect = lower value", "value": "0.945 (inactive)"}, {"measurement": "normalized growth", "setting": "locus YKL085W, strain MDH1, stronger effect = lower value", "value": "0.945 (inactive)"}]}]}
